This is one part of a sample in which the strongest signals are shown more often than they occur.
B1: TIM-1 (Mus musculus), AAL35774 (protein)
chain: MNQIQVFISGLILLLPGAVDSYVEVKGVVGHPVTLPCTYSTYRGITTTCWGRGQCPSSACQNTLIWTNGHRVTYQKSSRYNLKGHISEGDVSLTIENSVESDSGLYCCRVEIPGWFNDQKVTFSLQVKPEIPTRPPTRPTTTRPTATGRPTTISTRSTHVPTSIRVSTSTPPTSTHTWTHKPEPTTFCPHETTAEVTGIPSHTPTDWNGTVTSSGDTWSNHTEAIPPGKPQKNPTKGFYVGICIAALLLLLLVSTVAITRYILMKRKSASLSVVAFRVSKIEALQNAAVVHSRAEDNIYIVEDRP
B2: CGL3 (Coprinopsis cinerea) (protein)
chain: MGHHHHHHHHSGFHILRLESTVDLSEPLKDNGIIVFQSDKLDLEPSPNLGPTGIDNTNVNLINAKGDVLLHIGIRRRENAFVFNSIPYGESRGPEERIPLEGTFGDRRDPSITVFDHPDRYQIMIDYKTVYYYKKRLEGRCEKVSYKINEGQTPPFSDVLGVTVLYFANVMPRAN

Key:
Assay in all cases: glycan array binding signal (z-score within array); higher = stronger binding
Conditions in all cases: glycan notation: IUPAC condensed, linker removed
[1] = target: Fuc(a1-2)[GalNAc(a1-3)]Gal(b1-4)GlcNAc
How it was run: (§1)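 Glycan array binding is given as a within-array Z-score, which can be read as non-binding when negative. The arrays, 3228 of them, came from the Consortium for Functional Glycomics database and were retained only where the protein sequence was available. Z-scores were averaged across arrays of the same protein sequence at different concentrations or buffers and across linkers.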

[2] = target: Gal(a1-3)Gal(b1-3)Glc
How it was run: as §1

[3] = target: Gal(a1-3)Gal(b1-4)[Fuc(a1-3)]GlcNAc
How it was run: as §1

[4] = target: Gal(a1-4)Gal(b1-4)Gal
How it was run: as §1

[5] = target: Gal3S(b1-3)GlcNAc
How it was run: as §1

[6] = target: Gal6S(b1-4)Glc
How it was run: as §1

[7] = target: GlcA(b1-3)Gal
How it was run: as §1

[8] = target: GlcA(b1-6)Gal
How it was run: as §1

[9] = target: GlcNAc(b1-3)[GlcNAc(b1-6)]GlcNAc
How it was run: as §1

[10] = target: GlcNAc(b1-4)GlcNAc(b1-4)GlcNAc(b1-4)GlcNAc(b1-4)GlcNAc
How it was run: as §1

[11] = target: Neu5Ac(a2-3)Gal(b1-4)[Fuc(a1-3)]GlcNAc
How it was run: as §1

[12] = target: Neu5Ac(a2-3)Gal(b1-4)[Fuc(a1-3)]GlcNAc(b1-3)Gal
How it was run: as §1

[13] = target: Neu5Ac(a2-3)GalNAc(b1-4)GlcNAc
How it was run: as §1

[14] = target: Neu5Ac(a2-3)[GalNAc(b1-4)]Gal(b1-4)Glc
How it was run: as §1

[15] = target: Neu5Ac(a2-3)[Neu5Ac(a2-6)]GalNAc
How it was run: as §1

[16] = target: Neu5Ac(a2-6)Gal(b1-4)GlcNAc(b1-3)Gal(b1-4)[Fuc(a1-3)]GlcNAc(b1-3)Gal(b1-4)[Fuc(a1-3)]GlcNAc
How it was run: as §1

[17] = target: Neu5Ac(a2-6)GalNAc
How it was run: as §1

[18] = target: Fuc(a1-2)[GalNAc(a1-4)]Gal(b1-4)GlcNAc
How it was run: as §1

[19] = target: Gal(a1-4)Gal(b1-4)GlcNAc
How it was run: as §1

[20] = target: Gal(b1-3)GlcNAc(b1-3)Gal(b1-4)Glc
How it was run: as §1

[21] = target: Gal(b1-4)GlcNAc(b1-3)GalNAc
How it was run: as §1

[22] = target: Gal(b1-4)GlcNAc(b1-6)[Gal(b1-3)]GalNAc
How it was run: as §1

[23] = target: Gal3S(b1-4)Glc
How it was run: as §1

[24] = target: GalNAc(b1-4)GlcNAc
How it was run: as §1

[25] = target: GlcNAc(b1-2)Gal(b1-3)GalNAc
How it was run: as §1

[26] = target: GlcNAc(b1-4)GlcNAc(b1-4)GlcNAc
How it was run: as §1

[27] = target: Neu5Ac(a2-3)Gal(b1-3)[Neu5Ac(a2-3)Gal(b1-4)]GlcNAc
How it was run: as §1

[28] = target: Neu5Ac(a2-6)Gal(b1-4)GlcNAc(b1-3)Gal(b1-4)GlcNAc
How it was run: as §1

[29] = target: Neu5Ac(a2-8)Neu5Ac(a2-3)[GalNAc(b1-4)]Gal(b1-4)Glc
How it was run: as §1

[30] = target: Neu5Gc(a2-3)Gal(b1-3)GlcNAc
How it was run: as §1

Row | Binder | glycan array binding signal (z-score) [1] | glycan array binding signal (z-score) [2] | glycan array binding signal (z-score) [3] | glycan array binding signal (z-score) [4] | glycan array binding signal (z-score) [5] | glycan array binding signal (z-score) [6] | glycan array binding signal (z-score) [7] | glycan array binding signal (z-score) [8] | glycan array binding signal (z-score) [9] | glycan array binding signal (z-score) [10] | glycan array binding signal (z-score) [11] | glycan array binding signal (z-score) [12] | glycan array binding signal (z-score) [13] | glycan array binding signal (z-score) [14] | glycan array binding signal (z-score) [15] | glycan array binding signal (z-score) [16] | glycan array binding signal (z-score) [17] | glycan array binding signal (z-score) [18] | glycan array binding signal (z-score) [19] | glycan array binding signal (z-score) [20] | glycan array binding signal (z-score) [21] | glycan array binding signal (z-score) [22] | glycan array binding signal (z-score) [23] | glycan array binding signal (z-score) [24] | glycan array binding signal (z-score) [25] | glycan array binding signal (z-score) [26] | glycan array binding signal (z-score) [27] | glycan array binding signal (z-score) [28] | glycan array binding signal (z-score) [29] | glycan array binding signal (z-score) [30]
1 | B1 | -0.268 | -0.335 | 2.6 | 1.46 | -0.247 | -0.128 | 2.46 | 2.12 | -0.61 | 1.29 | -0.451 | -0.414 | -0.411 | -0.433 | 0.386 | -0.125 | -0.529 |  |  |  |  |  |  |  |  |  |  |  |  | 
2 | B2 |  |  |  |  |  |  |  |  |  |  |  |  |  |  |  |  |  | -0.216 | -0.049 | 2.51 | -0.201 | -0.193 | 0.022 | 6.64 | -0.197 | 8.4 | -0.222 | -0.21 | -0.128 | -0.191

Source: the supplement of paper PMC8728848
